Experimental data published in article PMC4336329 (PLoS ONE, 2015).
Among all 310,000 compounds or so, about 14,000 (4.5%) showed an effect of 50% or more. Effects have a minus sign here. The full list was thinned out, with strong results kept by preference.
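Note: peak tail current of the secondary pulse compared with the same well before compound.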

These molecules were tested against human ether-à-go-go-related gene (hERG) potassium channel (human, UniProt Q12809) (assay: primary screen, population patch clamp on CHO cells stably expressing hERG; higher = less effect of the substance).
Chain of human ether-à-go-go-related gene (hERG) potassium channel (Q12809 whole entry, looked up): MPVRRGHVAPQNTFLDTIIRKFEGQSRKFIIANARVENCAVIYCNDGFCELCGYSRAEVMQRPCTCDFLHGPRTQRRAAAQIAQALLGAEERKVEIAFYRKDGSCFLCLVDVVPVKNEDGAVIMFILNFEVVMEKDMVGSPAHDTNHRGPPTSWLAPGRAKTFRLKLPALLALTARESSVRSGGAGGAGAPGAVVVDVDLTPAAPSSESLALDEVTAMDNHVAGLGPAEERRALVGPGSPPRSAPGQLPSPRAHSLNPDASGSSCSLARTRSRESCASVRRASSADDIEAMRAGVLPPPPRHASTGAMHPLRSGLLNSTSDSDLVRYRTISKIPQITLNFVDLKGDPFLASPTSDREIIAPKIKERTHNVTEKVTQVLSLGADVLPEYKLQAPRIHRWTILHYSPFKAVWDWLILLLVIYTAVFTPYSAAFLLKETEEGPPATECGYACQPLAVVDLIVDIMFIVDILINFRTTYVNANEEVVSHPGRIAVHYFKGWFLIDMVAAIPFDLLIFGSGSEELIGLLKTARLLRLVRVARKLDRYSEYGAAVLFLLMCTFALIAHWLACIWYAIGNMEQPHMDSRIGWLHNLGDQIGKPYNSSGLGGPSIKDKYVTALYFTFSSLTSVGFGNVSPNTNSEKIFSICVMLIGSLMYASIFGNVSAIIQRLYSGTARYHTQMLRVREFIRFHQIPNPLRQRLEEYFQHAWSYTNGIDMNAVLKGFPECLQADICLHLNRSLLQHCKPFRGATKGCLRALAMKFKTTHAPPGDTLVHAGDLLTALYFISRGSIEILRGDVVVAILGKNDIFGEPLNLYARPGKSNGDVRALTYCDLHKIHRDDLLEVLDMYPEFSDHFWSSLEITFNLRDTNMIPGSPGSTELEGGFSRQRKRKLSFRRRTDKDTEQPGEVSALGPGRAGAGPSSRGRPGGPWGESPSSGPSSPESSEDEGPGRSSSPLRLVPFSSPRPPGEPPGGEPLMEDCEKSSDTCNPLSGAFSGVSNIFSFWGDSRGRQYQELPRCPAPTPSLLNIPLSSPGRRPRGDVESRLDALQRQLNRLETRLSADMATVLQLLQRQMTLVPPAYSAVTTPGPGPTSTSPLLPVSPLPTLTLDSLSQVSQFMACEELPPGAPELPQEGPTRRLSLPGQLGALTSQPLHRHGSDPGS
`COc1ccc(OC)c(S(=O)(=O)n2ccnc2C)c1` was tested, and the “hERG current change (%, negative = inhibition) at 10uM” value was 0.0552%.
For `Cc1ccc(-c2[nH]ncc2CN2CCN(C(=O)c3cccs3)CC2)cc1C`, the “hERG current change (%, negative = inhibition) at 10uM” value was -62.5%.
With `COc1ccc(NC(=O)CSc2c3c(nc4ccccc24)CCC3)c(OC)c1` the “hERG current change (%, negative = inhibition) at 10uM” value was -36.9%.
With `Cc1ccc(N=C(N(C)C)P(=O)(N(C)C)N(C)C)cc1` the “hERG current change (%, negative = inhibition) at 10uM” value was 17.4%.
`O=C(CSc1c(Cl)cccc1Cl)N1CCC(c2nc3ccccc3s2)CC1` was tested, and the “hERG current change (%, negative = inhibition) at 10uM” value was -0.729%.
`COc1cccc(NC(=O)CN(C)C(=O)c2cc(C3CC3)nn2-c2ccccc2)c1` was tested, and the “hERG current change (%, negative = inhibition) at 10uM” value was -23.1%.
In the case of `CN(C(=O)COC(=O)CCC(=O)c1ccccc1)c1c(N)n(Cc2ccccc2)c(=O)[nH]c1=O`, the “hERG current change (%, negative = inhibition) at 10uM” value is reported as 14.1%.
For `N#CC1(NC(=O)CN2C(=O)NC3(CCCCCC3)C2=O)CCCCC1`, the “hERG current change (%, negative = inhibition) at 10uM” value was -0.951%.
In the case of `O=C(Nc1ccc2c(c1)OCO2)N1CCN(C/C=C/c2ccccc2)CC1`, the “hERG current change (%, negative = inhibition) at 10uM” value is reported as -15.4%.
`CC(C)(C)c1nc(SCC(=O)NCc2cccs2)c2ccccc2n1` was tested, and the “hERG current change (%, negative = inhibition) at 10uM” value was -0.222%.
`O=C(Cc1cccc2ccccc12)N1CC[C@@]2(O)CCCC[C@H]2C1` was tested, and the “hERG current change (%, negative = inhibition) at 10uM” value was 12.5%.
For `CCOC(=O)c1c(C)[nH]c(C)c1C(=O)COC(=O)/C=C/c1cccc(C(F)(F)F)c1`, the “hERG current change (%, negative = inhibition) at 10uM” value was 1.35%.
`CCC(C)(NC(=O)Cc1c[nH]c2ccccc12)C(=O)NC1CCCCC1` (stereo not shown) was tested, and the “hERG current change (%, negative = inhibition) at 10uM” value was 2.32%.
`COc1ccc(NC(=O)NCCCN2CCc3ccccc3C2)cc1` was tested, and the “hERG current change (%, negative = inhibition) at 10uM” value was -69.2%.
For `COC(=O)c1sc(S(=O)(=O)NCCC(=O)O)c(C(=O)OC)c1C`, the “hERG current change (%, negative = inhibition) at 10uM” value was 5.17%.
`CCCOc1ccc(-c2nnn(CC(=O)N3CCCCC3)n2)cc1` was tested, and the “hERG current change (%, negative = inhibition) at 10uM” value was 12.9%.
`CN1CCN(CCCN2c3ccccc3Sc3ccc(S(=O)(=O)N(C)C)cc32)CC1.CS(=O)(=O)O` was tested, and the “hERG current change (%, negative = inhibition) at 10uM” value was -57.4%.
With `CCN(CC)S(=O)(=O)c1ccc(C(=O)OCC(=O)N2CCN(C(=O)c3ccco3)CC2)cc1` the “hERG current change (%, negative = inhibition) at 10uM” value was -37.2%.
In the case of `Cc1ccc(NC(=O)c2sc3ccccc3c2Cl)nc1`, the “hERG current change (%, negative = inhibition) at 10uM” value is reported as 8.87%.
With `OCCC1CN(Cc2cc(F)ccc2F)CCN1CCCc1ccccc1` (stereo not shown) the “hERG current change (%, negative = inhibition) at 10uM” value was -70.3%.
In the case of `CN(Cc1nc2ccccc2c(=O)[nH]1)CC(O)COCc1ccco1` (stereo not shown), the “hERG current change (%, negative = inhibition) at 10uM” value is reported as -13.9%.
In the case of `N#C/C(=C/c1ccccc1[N+](=O)[O-])c1nc(C2CC2)cs1`, the “hERG current change (%, negative = inhibition) at 10uM” value is reported as -12.3%.
For `Cc1ccc(OCC(=O)N2CCN(CC3CC4C=CC3C4)CC2)cc1.O=C(O)C(=O)O` (stereo not shown), the “hERG current change (%, negative = inhibition) at 10uM” value was -24.3%.
`COc1cccc(CNCCc2cccc(F)c2)c1OC.O=C(O)C(=O)O` was tested, and the “hERG current change (%, negative = inhibition) at 10uM” value was -5.22%.
With `Cc1ccc(C(CNC(=O)c2ccco2)N2CCN(C)CC2)cc1` (stereo not shown) the “hERG current change (%, negative = inhibition) at 10uM” value was -11.1%.
With `CCN(CC)S(=O)(=O)c1ccc(-c2nnc(SCC(=O)Nc3nnc(C)s3)n2CC)cc1` the “hERG current change (%, negative = inhibition) at 10uM” value was 12.2%.
For `CCOC(=O)C1(Cc2ccccc2Cl)CCN(C(=O)c2cnccn2)CC1`, the “hERG current change (%, negative = inhibition) at 10uM” value was -20.2%.
For `CCn1cc(C(=O)NCCCN2CCC(C)CC2)c(=O)c2cc(S(=O)(=O)N(C)C3CCCCC3)ccc21`, the “hERG current change (%, negative = inhibition) at 10uM” value was -80%.
`Cc1ccc(CC(=O)O/N=C(\N)Cc2ccc([N+](=O)[O-])cc2)cc1` was tested, and the “hERG current change (%, negative = inhibition) at 10uM” value was 0.827%.
`COc1cc(C)c(Br)cc1S(=O)(=O)N1CCCC1` was tested, and the “hERG current change (%, negative = inhibition) at 10uM” value was -22.1%.
With `Cc1ccc(S(=O)(=O)NC(C)C(c2cccs2)N2CCN(C)CC2)cc1` (stereo not shown) the “hERG current change (%, negative = inhibition) at 10uM” value was -18%.
With `CCN(CC)CCNC(=O)c1cc(-c2ccco2)nc2ccccc12.Cl` the “hERG current change (%, negative = inhibition) at 10uM” value was -65.5%.
In the case of `COC(=O)c1cc(S(=O)(=O)NCC2CCN(Cc3cccc(F)c3)CC2)c[nH]1`, the “hERG current change (%, negative = inhibition) at 10uM” value is reported as -16.7%.
In the case of `Cl.O=C(CCS(=O)(=O)c1ccccc1)N(CCCN1CCOCC1)c1nc2ccccc2s1`, the “hERG current change (%, negative = inhibition) at 10uM” value is reported as -14.1%.
With `O=C(CSc1ccccc1)Nc1ccc(N2CCOCC2)c(F)c1` the “hERG current change (%, negative = inhibition) at 10uM” value was 11.8%.
For `CCOC(=O)N1CCC2(CC1)C(C#N)=C(N)OC1=C2C(=O)CCC1`, the “hERG current change (%, negative = inhibition) at 10uM” value was -0.515%.
`COc1ccc(C2c3[nH]c4ccccc4c3CCN2CCCn2cccn2)c(F)c1` (stereo not shown) was tested, and the “hERG current change (%, negative = inhibition) at 10uM” value was -3.85%.
In the case of `COc1ccccc1N(CC(=O)NC1CCCC1)C(=O)C1(C)CC(=O)N=C2C=CC(C)=CN21` (stereo not shown), the “hERG current change (%, negative = inhibition) at 10uM” value is reported as 12.5%.
In the case of `FC(F)Oc1ccc(NC(=S)NCC2COc3ccccc3O2)cc1` (stereo not shown), the “hERG current change (%, negative = inhibition) at 10uM” value is reported as -5.83%.
With `COc1ccc(CC2(CO)CCN(Cc3ccncc3)CC2)cc1` the “hERG current change (%, negative = inhibition) at 10uM” value was -21.2%.
In the case of `CC(=O)Nc1ccc(S(=O)(=O)N(CC(=O)Nc2cc(C)on2)Cc2ccc(F)cc2)cc1`, the “hERG current change (%, negative = inhibition) at 10uM” value is reported as -11.5%.
With `Cc1cccc(C(=O)O/N=C(\N)Cc2ccc([N+](=O)[O-])cc2)c1` the “hERG current change (%, negative = inhibition) at 10uM” value was -64.3%.
In the case of `COC(=O)C1=C(c2c(C)noc2C)C[C@@H]2CC[C@H]1N2C(=O)NCc1ccco1`, the “hERG current change (%, negative = inhibition) at 10uM” value is reported as 19%.
With `COc1cc(CCCN2C(=S)NC[C@@H]2CC2CCCCC2)cc(OC)c1OC` the “hERG current change (%, negative = inhibition) at 10uM” value was -1.89%.
`COc1ccc(Cl)cc1NC(=O)C1CCN(C(=O)C2CC(=O)N(c3ccc(C)cc3)C2)CC1` (stereo not shown) was tested, and the “hERG current change (%, negative = inhibition) at 10uM” value was -60.4%.
With `O=C(CC(C(=O)O)P(=O)(c1ccccc1)c1ccccc1)c1ccccc1` (stereo not shown) the “hERG current change (%, negative = inhibition) at 10uM” value was 24.3%.
In the case of `O=C(CNC(=O)c1cccs1)OCC(=O)c1ccccc1`, the “hERG current change (%, negative = inhibition) at 10uM” value is reported as 8.55%.
In the case of `O=C(CSc1nc(=O)n(CCCN2CCOCC2)c2c1CCCC2)Nc1cccc(Cl)c1`, the “hERG current change (%, negative = inhibition) at 10uM” value is reported as -62.2%.
`CC(C)=CCOc1ccc2ccc(=O)oc2c1` was tested, and the “hERG current change (%, negative = inhibition) at 10uM” value was -12.9%.
`CC(C)CCNC(=O)c1cc(-c2cccs2)nc2ccccc12` was tested, and the “hERG current change (%, negative = inhibition) at 10uM” value was 5.1%.
For `COc1ccc2c(c1)c(=O)oc1c(C)c(OCc3cc(C(=O)O)oc3C)ccc12`, the “hERG current change (%, negative = inhibition) at 10uM” value was 22.5%.
For `O=C(NNC(=O)c1csc(N2CCOCC2)n1)c1ccc(=O)[nH]c1`, the “hERG current change (%, negative = inhibition) at 10uM” value was 6.26%.
